The first experiment has as its target SPI1 (Homo sapiens, UniProt P17947 1-270). As to the kind of experiment: DAPPL (digital affinity profiling via proximity ligation, sequencing); 10 mM Tris-HCl pH 7.5, 50 mM NaCl, 1 mM DTT, 4% glycerol, room temperature, 30 min; GST-TFs on glutathione beads, 16-mer random dsDNA library, 0.1% formaldehyde crosslink after washing; high values mean tight binding. The settings on record: protein: recombinant; tags: N-terminal GST; dsDNA, one strand shown. In short, it runs like this: (§1)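 Human transcription factors carrying a GST fusion were produced in yeast, bound to glutathione beads, tagged with DNA barcodes and pooled together with a tag-only sample. Each pool was held with 200 nmole of a random double-stranded 16-mer DNA library in Tris/NaCl/DTT/glycerol buffer for 30 min at room temperature, then washed, crosslinked in 0.1% formaldehyde, proximity-ligated with BsaI/T4 ligase (1 h, 37 °C), PCR-amplified and sequenced on an Illumina NextSeq500. Binding signal is the read frequency of each hexamer for a given factor divided by its frequency in the tag-only sample.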
Sequence of SPIB (Q01892 whole entry): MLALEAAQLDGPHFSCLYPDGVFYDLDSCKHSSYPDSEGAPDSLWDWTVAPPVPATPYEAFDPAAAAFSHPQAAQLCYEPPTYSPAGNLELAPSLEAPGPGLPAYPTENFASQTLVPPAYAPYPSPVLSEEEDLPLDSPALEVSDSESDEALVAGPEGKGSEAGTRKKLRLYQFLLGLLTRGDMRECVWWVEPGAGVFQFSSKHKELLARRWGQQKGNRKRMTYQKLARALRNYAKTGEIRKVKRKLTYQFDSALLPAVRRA
For AGTGCG, the binding signal was 1.14 fold enrichment (6-mer frequency, TF over GST control).
The same measure, in the same setting: then GGGAAG, with 1.51 fold enrichment (6-mer frequency, TF over GST control); and AGAGGA, with 1.22 fold enrichment (6-mer frequency, TF over GST control).
On the same count and under the same terms, then AAAGAG, with 1.45 fold enrichment (6-mer frequency, TF over GST control).
On the same count and under the same terms, the same measure for AAGAGG: 1.56 fold enrichment (6-mer frequency, TF over GST control); for GGGGAA: 1.21 fold enrichment (6-mer frequency, TF over GST control); for AGTGGA: 1.08 fold enrichment (6-mer frequency, TF over GST control).
Consider GTGTGC, for which the binding signal is 1.01 fold enrichment (6-mer frequency, TF over GST control).
In the case of AGTGAA, the binding signal was 1.26 fold enrichment (6-mer frequency, TF over GST control).
Consider AGTGAT, for which the binding signal was 1.06 fold enrichment (6-mer frequency, TF over GST control).
TAGGGA: the binding signal is 1.05 fold enrichment (6-mer frequency, TF over GST control).
On to TGAGGA, for which the binding signal was 1.07 fold enrichment (6-mer frequency, TF over GST control).
Same read-out and setting: then GAGGAA, with 1.64 fold enrichment (6-mer frequency, TF over GST control); and AGCGGA, with 1.26 fold enrichment (6-mer frequency, TF over GST control).

The next experiment deals with SPIB (Homo sapiens, UniProt Q01892 1-262). The description is as above. As to conditions: protein: recombinant; tags: N-terminal GST; dsDNA, one strand shown. The method in brief:
as §1
For the sequence GTGGTG, the binding signal was 1.02 fold enrichment (6-mer frequency, TF over GST control).
On the same count and under the same terms, then TCGCAG, with 1.04 fold enrichment (6-mer frequency, TF over GST control).
For the sequence CGCTGA, the binding signal is 1.01 fold enrichment (6-mer frequency, TF over GST control).
The same measure, in the same setting: then AGCGTA, with 1.02 fold enrichment (6-mer frequency, TF over GST control).

For the next experiment, the target named is T1, ELK3 (Homo sapiens, UniProt P41970 1-407).
T1 sequence: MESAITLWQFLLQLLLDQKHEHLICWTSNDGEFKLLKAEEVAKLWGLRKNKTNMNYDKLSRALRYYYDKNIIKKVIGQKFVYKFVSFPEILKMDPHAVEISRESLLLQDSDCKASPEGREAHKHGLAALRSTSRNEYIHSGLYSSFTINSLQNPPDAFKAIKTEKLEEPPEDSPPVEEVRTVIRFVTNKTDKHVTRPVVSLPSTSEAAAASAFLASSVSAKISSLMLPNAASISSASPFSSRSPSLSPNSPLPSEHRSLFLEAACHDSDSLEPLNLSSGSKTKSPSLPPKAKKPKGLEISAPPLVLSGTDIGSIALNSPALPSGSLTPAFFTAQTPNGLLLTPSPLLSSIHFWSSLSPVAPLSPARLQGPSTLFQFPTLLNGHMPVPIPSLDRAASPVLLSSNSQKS
The experiment is described as above. The settings on record: protein: recombinant; tags: N-terminal GST; dsDNA, one strand shown. The method in brief: as §1
For the sequence GCCACG, the binding signal is 1.03 fold enrichment (6-mer frequency, TF over GST control).
Still for that read-out and setting: the same measure for AAACGT: 1.06 fold enrichment (6-mer frequency, TF over GST control); for CGGAAT: 1.01 fold enrichment (6-mer frequency, TF over GST control).
In the case of CGAGCG, the binding signal is 1.01 fold enrichment (6-mer frequency, TF over GST control).
For CCGTAG, the binding signal was 1.02 fold enrichment (6-mer frequency, TF over GST control).

Another experiment concerns the target T2, FEV (Homo sapiens, UniProt Q99581 1-238).
T2 sequence: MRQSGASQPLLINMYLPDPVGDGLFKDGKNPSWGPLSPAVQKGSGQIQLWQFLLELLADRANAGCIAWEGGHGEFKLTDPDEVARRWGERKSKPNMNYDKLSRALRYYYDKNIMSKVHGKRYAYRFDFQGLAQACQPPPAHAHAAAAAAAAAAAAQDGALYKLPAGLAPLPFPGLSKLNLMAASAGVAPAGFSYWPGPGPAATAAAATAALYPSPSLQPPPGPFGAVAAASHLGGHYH
The experiment is described as above. The settings on record: protein: recombinant; tags: N-terminal GST; dsDNA, one strand shown. In short, it runs like this: as §1
For CGGACA, the binding signal is 1 fold enrichment (6-mer frequency, TF over GST control).
Consider GGACCG, for which the binding signal is 1.12 fold enrichment (6-mer frequency, TF over GST control).
Still for that read-out and setting: the same measure for CGGCCG: 1.03 fold enrichment (6-mer frequency, TF over GST control).

The target of another experiment is T3, ETV7 (Homo sapiens, UniProt Q9Y603 1-341).
T3 sequence: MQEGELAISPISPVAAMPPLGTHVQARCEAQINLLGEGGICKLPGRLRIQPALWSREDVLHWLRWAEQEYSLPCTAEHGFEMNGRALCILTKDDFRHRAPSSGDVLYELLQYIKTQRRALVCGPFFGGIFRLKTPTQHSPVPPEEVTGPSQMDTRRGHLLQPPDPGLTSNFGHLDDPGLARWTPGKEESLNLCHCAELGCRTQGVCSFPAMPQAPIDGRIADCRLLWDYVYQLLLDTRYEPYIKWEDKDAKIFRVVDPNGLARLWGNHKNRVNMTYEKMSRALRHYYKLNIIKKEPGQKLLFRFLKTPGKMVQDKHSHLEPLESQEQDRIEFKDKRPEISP
The experiment is described as above. As to conditions: protein: recombinant; tags: N-terminal GST; dsDNA, one strand shown. The method in brief:
as §1
As to CACGGT, the binding signal was 1 fold enrichment (6-mer frequency, TF over GST control).
On the same count and under the same terms, the same measure for ACGGGT: 1.01 fold enrichment (6-mer frequency, TF over GST control); for GTGGTG: 1 fold enrichment (6-mer frequency, TF over GST control).
For the sequence GCCACG, the binding signal is 1.03 fold enrichment (6-mer frequency, TF over GST control).
On to AAAGTG, for which the binding signal is 1.04 fold enrichment (6-mer frequency, TF over GST control).
The same measure, in the same setting: the same measure for CAGCGA: 1.01 fold enrichment (6-mer frequency, TF over GST control); for GCGCGG: 1.01 fold enrichment (6-mer frequency, TF over GST control); for GGGTAC: 1 fold enrichment (6-mer frequency, TF over GST control).

A further experiment deals with T4, ELF5 (Homo sapiens, UniProt Q9UKW6-2 1-255).
T4 sequence: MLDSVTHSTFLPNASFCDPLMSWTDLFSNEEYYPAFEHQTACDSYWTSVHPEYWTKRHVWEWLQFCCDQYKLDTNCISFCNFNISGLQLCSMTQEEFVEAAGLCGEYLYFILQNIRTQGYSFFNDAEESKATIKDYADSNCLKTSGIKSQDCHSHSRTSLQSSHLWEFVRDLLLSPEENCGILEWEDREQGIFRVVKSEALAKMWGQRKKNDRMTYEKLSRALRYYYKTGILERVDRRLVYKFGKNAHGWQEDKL
The description is as above. The settings on record: protein: recombinant; tags: N-terminal GST; dsDNA, one strand shown. The method in brief: as §1
For AGTAGT, the binding signal is 1.07 fold enrichment (6-mer frequency, TF over GST control).
Same read-out and setting: the same measure for GGGAAG: 1.24 fold enrichment (6-mer frequency, TF over GST control); for TCCAGG: 1.01 fold enrichment (6-mer frequency, TF over GST control).
On the same count and under the same terms, then AGCAGG, with 1.02 fold enrichment (6-mer frequency, TF over GST control).
The same measure, in the same setting: then GGGATG, with 1.01 fold enrichment (6-mer frequency, TF over GST control); and CAAGGA, with 1.03 fold enrichment (6-mer frequency, TF over GST control).
For the sequence GGAAGG, the binding signal is 1 fold enrichment (6-mer frequency, TF over GST control).
Take CGGGAA: the binding signal is 1.06 fold enrichment (6-mer frequency, TF over GST control).
For GAGGAA, the binding signal was 1.11 fold enrichment (6-mer frequency, TF over GST control).
